# Data published in PubChem BioAssay (NCATS).
# Records with an inconclusive call do not appear. The source made the active and inactive calls. Calls come from the whole dose curve; as a rule, active = well fitted inhibition curve with a large enough effect; inconclusive = small, poorly fitted or top-dose-only effect; inactive = flat fitted curve, though single readings scatter.
# Assay: qHTS to identify inhibitors of the type 1 interferon - major histocompatibility complex class I in skeletal muscle: primary screen against the NCATS Pharmaceutical Collection (AID 1347407)
# Settings: human skeletal muscle cells, IFN-b-induced MHC-I HiBiT luminescence, 24 h; series mostly up to 45.9 µM; activity change, negative = inhibition: at the top concentration
# Source text: Assay Submitter (PI): Travis B. Kinder Ph.D. & James Inglese Ph.D.
# Assay Development and Screening Technology Laboratory (ADST)
# National Center for Advancing Translational Sciences (NCATS), Rockville, MD
# National Institute of Health (NIH), Bethesda, Maryland
# Idiopathic inflammatory myopathies, collectively referred to as myositis, are a group of rare autoimmune diseases characterized by skeletal muscle inflammation, weakness, and usually accompanied by systemic pathologies of the skin, lungs, or vasculature. Current immunosuppressive therapies and glucocorticoids are often not curative and are accompanied by harsh side effects, especially in children with juvenile myositis. We initiated a drug repurposing and development program to identify more targeted, less toxic therapeutics to treat myositis. Although its cause is not known, muscle from a subset of patients have an abundance of the inflammatory type 1 interferon (IFN) and a down-stream product major histocompatibility complex class I (MHC class I), which are both thought to contribute to damage and weakness. We conducted quantitative high throughput screening on 6,576 compounds (4,679 unique) through a series of cell-based assays to identify those that inhibit the IFN-stimulated expression of MHC class I in muscle precursor cells (myoblasts). The compound identification and evaluation strategy utilized a primary screen with reporter-tagged MHC class I in genome-engineered myoblasts, ATP content counter screen for viability, HLA-ABC immunofluorescence secondary screen, and HLA-B RT-qPCR tertiary screen.
# The primary screen utilized CRISPR/Cas9 genome-engineering of immortalized human myoblasts, C25cl48, where a pro-luminescent reporter HiBit was fused to the C-terminus of endogenous MHC class I allele HLA-B*08:01 (HLA-B HiBit myoblasts). HiBit is an 11 amino acid fragment of NanoLuc luminescent reporter (Promega Corporation), and when complexed to the larger LgBit fragment, the reconstituted enzyme produces light in the presence of furimazine substrate (Schwinn et al., 2018). Briefly, HLA-B HiBit myoblasts were plated into 1536-well plates, treated with 4.0 ng/ml human IFN-beta and 2,816 compounds from the NCATS Pharmaceutical Collection (NPC) that contains all drugs approved in the US, EU, and Japan (Huang et al., 2011) in an 8-point, 1:5 titration with a high final concentration of 46 uM. After 24 hrs of treatment, cells were assayed by Nano-Glo HiBiT Lytic Detection System (Promega) and luminescence measured by a ViewLux 1430 Ultra HTS (Perkin Elmer).
# Huang R, Southall N, Wang Y, Yasgar A, Shinn P, Jadhav A, Nguyen D-T, Austin CP. 2011. The NCGC pharmaceutical collection: a comprehensive resource of clinically approved drugs enabling repurposing and chemical genomics. Sci Transl Med 3:80ps16. doi:10.1126/scitranslmed.3001862
# Schwinn MK, Machleidt T, Zimmerman K, Eggers CT, Dixon AS, Hurst R, Hall MP, Encell LP, Binkowski BF, Wood K V. 2018. CRISPR-Mediated Tagging of Endogenous Proteins with a Luminescent Peptide. ACS Chem Biol 13:467-474. doi:10.1021/acschembio.7b00549
# PROTOCOL TABLE (as described by Inglese et al., 2007)
# SEQUENCE No. (e.g., 1, 2, 3, etc.); […] (e.g., Cells, Incubation, Reagent, etc.); VALUE; DESCRIPTION
# 1a; Cells; 5 uL; Use a Multidrop Combi (Thermo Scientific) to seed 350 cells/well into nine Greiner 1536 well white/solid bottom, high base, TC plates in 5 ul/well of iHSKM growth medium (GM) without dexamethasone into columns 1+2. Add metal lids with gas-exchange holes
# 1b; Cells; 5 uL; Use a Multidrop Combi (Thermo Scientific) to seed 350 cells/well into nine Greiner 1536 well white/solid bottom, high base, TC plates in 5 ul/well of iHSKM GM without dexamethasone + 4 ng/ml IFN-b into columns 3 - 48. Add metal lids with gas-exchange holes
# 2; Incubate; 1 hr; Incubate at 37 C, 5% CO2, 95% RH
# […]
# % is set by controls: 0 for no effect and ±100 for the full control effect.
Compound,"activity change, negative = inhibition",Potency
Cc1cc2nc3c(=O)[nH]c(=O)nc-3n(C[C@H](O)[C@H](O)[C@H](O)CO)c2cc1C,5.26% [at 19 µM] (inactive),–
[Cl][In]([Cl])[Cl],-12.6% [at 92.2 µM] (inactive),–
C=Cc1c(C)c2cc3[nH]c(cc4nc(cc5nc(cc1[nH]2)C(C)=C5CCC(=O)O)C(CCC(=O)O)=C4C)c(C)c3C=C,18.1% (inactive),–
CC(C)C(=O)c1c(C(C)C)nn2ccccc12,-4.03% (inactive),–
CCC(=O)Nc1ccc(O)cc1,-2.53% (inactive),–
NC(=O)NNc1ccccc1,-3.01% (inactive),–
CC/C=C(\C(=O)N[C@@H]1C(=O)N2C(C(=O)OCOC(=O)C(C)(C)C)=C(COC(N)=O)CS[C@H]12)c1csc(N)n1,–,inactive
CCCc1c(OCCCCc2nn[nH]n2)ccc(C(C)=O)c1O,-13.1% (inactive),–
Cc1ncc([N+](=O)[O-])n1CC(O)CCl (stereo not given),-2.64% (inactive),–
CC1(C)CO[C@@H](CC(=O)O)CN1,-3% (inactive),–
O=Cc1ccccc1C=O,10.7% (inactive),–
NCCNCCNCCN,21.1% (inactive),–
CN1CCC[C@@H]1Cc1c[nH]c2ccc(CCS(=O)(=O)c3ccccc3)cc12,1.22% (inactive),–
NC(CSCC(=O)O)C(=O)O (stereo not given),4.63% (inactive),–
CNCCCC1c2ccccc2C=Cc2ccccc21,-5.68% (inactive),–
NC1CCN(c2cccc(Cl)n2)CC1,-6.42% (inactive),–
CCCOC(=O)c1ccccc1,-7.93% (inactive),–
CCN(CC)CCSC(=O)C(c1ccccc1)c1ccccc1,-1.26% (inactive),–
Cc1cc(CC(=O)O)n(C)c1C(=O)c1ccc(Cl)cc1,3.89% (inactive),–
O=C(O)COc1nn(Cc2ccccc2)c2ccccc12,-5.31% (inactive),–

Compound,"activity change, negative = inhibition",Potency
CC(=O)OCC(=O)[C@@]1(O)CC[C@H]2[C@@H]3CCC4=CC(=O)CC[C@]4(C)[C@H]3C(=O)C[C@@]21C,-18.4% (inactive),–
NS(=O)(=O)c1cc2c(cc1Cl)NC(CSCc1ccccc1)=NS2(=O)=O,1.93% (inactive),–
CN(C)CCC=C1c2ccccc2CCc2ccccc21,-14.8% (inactive),–
C=CCn1c(=O)n([C@@H]2O[C@H](CO)[C@@H](O)[C@H]2O)c2nc(N)[nH]c(=O)c21,2.35% (inactive),–
O=C1O[C@H]([C@@H](O)CO)C(O)=C1O,-1.45% (inactive),–
O=c1cc(CO)occ1O,5.1% (inactive),–
CS(=O)(=O)c1ccc([C@@H](O)[C@@H](CF)NC(=O)C(Cl)Cl)cc1,3.18% (inactive),–
CC1=C(C/C=C(\C)CCC[C@H](C)CCC[C@H](C)CCCC(C)C)C(=O)c2ccccc2C1=O,0.907% (inactive),–
CC1(C)S[C@@H]2[C@H](NC(=O)Cc3ccccc3)C(=O)N2[C@H]1C(=O)O (tested in a mixture with another compound),-2.87% (inactive),–
C[C@H](N)[C@H](O)c1cccc(O)c1,-14.4% (inactive),–
CC[C@@]1(c2ccccc2)NC(=O)N(C)C1=O,8.46% (inactive),–
O=C(Oc1ccccc1C(=O)O)c1ccccc1O,-1.94% (inactive),–
Cc1ccc2nc(N)[nH]c(=O)c2c1Sc1ccncc1,-12% (inactive),–
CC1=C(CC(=O)O)c2cc(F)ccc2/C1=C\c1ccc(S(C)=O)cc1 (stereo not given),7.51% (inactive),–
O=S(=O)(O)c1cc(I)c(O)c2ncccc12,2.63% (inactive),–
Cc1cccc(C)c1NC(=O)CN(CC(=O)O)CC(=O)O,-6.02% (inactive),–
O=C1O[C@H](CO)[C@@H](O)[C@H](O)[C@H]1O,-14.3% (inactive),–
COc1ccc(Cl)cc1C(=O)NCCc1ccc(S(=O)(=O)NC(=O)NC2CCCCC2)cc1,0.994% (inactive),–
N[C@@H](CSCCCO)C(=O)O,3.64% [at 19 µM] (inactive),–
OCC(CO)N[C@H]1C[C@](O)(CO)[C@@H](O)[C@H](O)[C@H]1O,-7.31% (inactive),–
